# Results: PubChem BioAssay AID1566 (Sanford-Burnham Center for Chemical Genomics, 2009)
# Screen size: about 290,000 compounds; about 1,800 (0.62%) were called active. Cut-off read from the data, not from the text of the source: active = inhibition above about 50%; inactive = the rest. The full list was thinned out, with actives kept by preference.
# Assay: inhibition of NOD2-driven NF-kB reporter – cell-based, luminescence, uHTS, HEK293 (AID 1566)
# Details: HEK293 NOD2/NF-kB luciferase reporter, at 4 µM, active compounds read high
row,SMILES,inhibition
1,CC1Cc2ccccc2N1c1ncnc(N)c1[N+](=O)[O-] (stereo unspecified),82.8% (active)
2,COc1ccc(COC(=O)C2=C(C)NC(=O)NC2c2ccc(F)cc2)cc1 (stereo unspecified),50.5% (active)
3,Cc1nnsc1C(=O)NC1CCCc2c1cnn2-c1ccccc1F (stereo unspecified),51.1% (active)
4,COc1ccccc1CC(=O)Nc1ccc(NC(=O)c2cccs2)cc1,-13% (inactive)
5,COc1ccc(Cn2c(=O)[nH]c3cc(C(=O)N4CCN(c5ccccn5)CC4)ccc3c2=O)cc1,3% (inactive)
6,COc1ccc(CCNC(=O)c2ccc3ccccc3n2)cc1OC,6.9% (inactive)
7,N#Cc1c(-c2ccc(Cl)cc2)cc(-c2ccccc2)nc1SCC(=O)O,26% (inactive)
8,COc1ccc(OC)c(S(=O)(=O)N/N=C\c2ccc3c(c2)OCO3)c1,-26.9% (inactive)
9,O=C(c1ccccc1)c1coc2c1C(=O)c1ccccc1C2=O,28.9% (inactive)
10,CCn1cc(S(=O)(=O)Nc2cc(C(=O)OC)ccc2C)cn1,8.3% (inactive)
11,Cc1cc(C(=O)N2CCN(Cc3ccccc3)CC2)ccc1[N+](=O)[O-],6.4% (inactive)
12,COc1cccc(/C=N/NC(=O)c2nnn(-c3nonc3N)c2C(C)C)c1,26.6% (inactive)
13,COc1cc(/C=C2\CC/C(=C\c3cc(OC)c(OC)c(OC)c3)C2=O)cc(OC)c1OC,-18.8% (inactive)
14,Cc1cccc(-n2ncc3c(NC4CCCCC4)ncnc32)c1,7.4% (inactive)
15,O=C(COc1ccc(Cl)cc1)NNC(=S)NCc1ccccc1,-20.7% (inactive)
16,O=C(CNC(=O)C1COc2ccccc2O1)N/N=C\c1ccccc1Cl (stereo unspecified),19.9% (inactive)
17,O=C(NC1CCCN(CCc2ccccc2)C1)c1c(F)cccc1F (stereo unspecified),4.3% (inactive)
18,Cc1ccc(C(=O)Nc2cnc3ccccc3c2)cc1,54.2% (active)
19,COc1ccc(NC(=O)C23CC4CC(C2)CC(n2cnc(Br)n2)(C4)C3)cc1OC,-17.8% (inactive)
20,COc1cccc(CNC(=O)CCNC(=O)C2CCN(S(=O)(=O)c3ccc(F)cc3)CC2)c1,9% (inactive)
21,COC(=O)C(CO)NC(=O)C(C)NC(=O)CNC(=O)OCc1ccccc1 (stereo unspecified),9% (inactive)
22,COc1ccc(N2CCN(C(=O)Cn3c(=O)[nH]c4ccsc4c3=O)CC2)cc1,0.6% (inactive)
23,O=C(COc1cccc(Cl)c1)Nc1nc(-c2ccc(S(=O)(=O)N3CCOCC3)cc2)cs1,-0.1% (inactive)
24,CCOC(=O)c1ccc(NC(=S)N2CCCC(C(=O)OCC)C2)cc1 (stereo unspecified),-6% (inactive)

row,SMILES,inhibition
1,CCc1ccc(OCC(=O)NC(=S)Nc2ccc(C(C)=O)cc2)c(Br)c1,41.8% (inactive)
2,Cc1cnc(NC(=O)c2c(-c3ccccc3)noc2C)s1,5.6% (inactive)
3,Cc1c(=O)n(OCc2ccccn2)c2ccccc2[n+]1[O-],9.3% (inactive)
4,O=c1cc(O)c2sc(Nc3cccc(C(F)(F)F)c3)nc2[nH]1,16.5% (inactive)
5,Cc1cccc(C2(c3cccc(C)c3)CC2C(=O)Nc2ccc([N+](=O)[O-])cc2O)c1 (stereo unspecified),48.8% (inactive)
6,CN=c1scc(-c2ccccc2Br)n1/N=C/c1ccc[nH]1,42.5% (inactive)
7,Nc1c(-c2n[nH]c(=S)n2-c2ccc(Cl)cc2Cl)cnn1-c1ccccc1,-0.1% (inactive)
8,Cc1cc(C(=O)COC(=O)c2ccccc2NCCO)c(C)n1CC1CCCO1 (stereo unspecified),-4.6% (inactive)
9,Cc1csc(N/N=C/c2ccccn2)n1,-60.9% (inactive)
10,Cc1ccc(NC(=O)C2CCN(S(=O)(=O)c3ccc4c(c3)NC(=O)C(C)S4)CC2)cc1C (stereo unspecified),16.5% (inactive)
11,O=S(=O)(NCc1ccccn1)c1cc(Cl)ccc1Cl,-6% (inactive)
12,CCCc1cc(=O)n2nc(N3CCC(C(=O)N4CCN(c5ccc(OC)cc5)CC4)CC3)sc2n1,62.2% (active)
13,COc1ccccc1CNC(=O)N1CCN(c2ccccc2Cl)CC1,4% (inactive)
14,Nc1ccc2c(c1)OC1(CCCCC1)O2,13.4% (inactive)
15,Cc1cccc(-c2nc3c(c(SCC(=O)N4CCOCC4)n2)Cc2c(CO)cnc(C)c2O3)c1,42.3% (inactive)
16,Cc1cc(C(=O)COC(=O)c2ccccc2O)c(C)n1Cc1cccs1,89.6% (active)
17,O=C(Nc1ccc(N2CCCC2)cc1)c1cc(Br)ccc1Cl,-11.7% (inactive)
18,COc1ccc(C(O)(C(C)C)C(CN2CCOCC2)c2ccccc2)cc1 (stereo unspecified),8.6% (inactive)
19,Cc1[nH]c2ccccc2c1-c1nc2ccccc2[nH]c1=O,4.1% (inactive)
20,CCSc1nsc(NC(=O)Nc2cccc(OC)c2)n1,17.5% (inactive)
21,Cc1ccc2c(C)c(C(=O)Nc3c(C)n(C)n(-c4ccccc4)c3=O)oc2c1C,22.4% (inactive)
22,CCCc1nnc(NC(=O)CCC(=O)N2CCN(Cc3ccc(Cl)cc3)CC2)s1,53.2% (active)
23,O=C(N/N=C/c1ccc2c(c1)OCO2)c1ccc2c(c1)OCO2,-137% (inactive)
24,CC(=O)Nc1ccc(SC(C)C(=O)NC2CCCC2)cc1 (stereo unspecified),-6.7% (inactive)

row,SMILES,inhibition
1,O=C(N/N=C/c1ccco1)c1cccc(NC(=O)c2ccccc2Cl)c1,50.6% (active)
2,NS(=O)(=O)c1ccc(CCNC(=O)c2cc(-c3ccc(Br)cc3)nc3ccccc23)cc1,-18.4% (inactive)
3,C=CCn1c(-c2cccn(Cc3cccc(Cl)c3)c2=O)n[nH]c1=S,12.9% (inactive)
4,Cc1cc(C(=O)COC(=O)c2ccc3c(c2)OCO3)c(C)n1Cc1cccs1,-8.7% (inactive)
5,CCOc1ccccc1NC(=O)CNC(=O)CNC(=O)Cc1ccccc1,-3.4% (inactive)
6,NC(=O)c1cc([N+](=O)[O-])ccc1NCCN1C(=O)c2ccc(C(=O)O)cc2C1=O,17.5% (inactive)
7,O=C(O)CSc1cc(NS(=O)(=O)c2ccc(Br)cc2)c2ccccc2c1O,57.2% (active)
8,O=C(O)CN1C(=O)C2C3CC(C2C1=O)C1C(c2ccc(Cl)cc2)c2sc(=O)[nH]c2SC31 (stereo unspecified),3.8% (inactive)
9,Oc1ccc(N=Nc2ccc3c(c2)OCCO3)c(O)c1,-142% (inactive)
10,O=C(CCS(=O)(=O)c1ccc2c(c1)NC(=O)CS2)NCc1cccs1,0.9% (inactive)
11,CCn1cc(CNC(=O)c2ccc3nc(Cc4ccc(OC)cc4)oc3c2)cn1,54.1% (active)
12,Cc1ccc(-n2nnc3c(=O)n(CC(=O)NCc4ccco4)cnc32)cc1,17.7% (inactive)
13,CC(=O)c1cccc(NC(=O)N2CCCCCC2)c1,6.3% (inactive)
14,CCOc1ccc(C(=O)N/N=C(\c2ccccc2)c2ccccn2)cc1,-82% (inactive)
15,O=C(NCCCNc1ccnc2cc(Cl)ccc12)c1ccccc1F,28.3% (inactive)
16,COc1ccc(NC(C)=O)cc1S(=O)(=O)NC(Cc1ccccc1)C(=O)O (stereo unspecified),-25.7% (inactive)
17,COc1ccc(-c2cc(=O)oc3cc(OCC(C)=O)ccc23)cc1,-11.8% (inactive)
18,COc1cc2cc(CN(CCc3ccccc3C)C(=S)NCCCN3CCOCC3)c(=O)[nH]c2cc1OC,17.4% (inactive)
19,O=C(NCCN1CCOCC1)c1ccc(Cl)c(Cl)c1,-11.3% (inactive)
20,COc1cccc(Oc2c(C)oc3c(CN4CCCCC4)c(O)ccc3c2=O)c1,18.7% (inactive)
21,CCCCN1C=CC(=C2N=c3cccc([N+](=O)[O-])c3=N2)C=C1,7.8% (inactive)
22,CCCn1c(=O)c(C(=O)Nc2cnccn2)c(O)c2ccccc21,-10.4% (inactive)
23,CCOc1ccc(-c2ccc(SCC(=O)Nc3nnc(CC)s3)nn2)cc1,-117% (inactive)
24,Cc1ccc2[nH]c(C)c(/C=C/c3cc[n+](C)cc3)c2c1,29.1% (inactive)

row,SMILES,inhibition
1,CCOC(=O)c1ccc2c(c1)nc(SCC(=O)c1ccco1)n2CC,8.2% (inactive)
2,O=C(COC(=O)/C(=C/c1cccs1)c1cccs1)NC(c1ccccc1)c1ccccc1,-12.9% (inactive)
3,CNC(=S)N1CCN(c2nc(-c3ccc(Cl)cc3)cs2)CC1,11.2% (inactive)
4,CN1/C(=C/C=C(/C#N)C(N)=O)C(C)(C)c2ccccc21,-25.4% (inactive)
5,Cc1cc(C(=O)COc2cccnc2[N+](=O)[O-])c(C)n1-c1ccccc1,20.6% (inactive)
6,Cc1nnc(SCc2nnc(-c3ccc(Cl)cc3)o2)n1-c1ccccc1,-2.6% (inactive)
7,C/C(=N/NC(=O)CN1CCN(Cc2ccccc2Cl)CC1)c1cccs1,20% (inactive)
8,Cc1sc2ncnc(NCC(O)c3ccc([N+](=O)[O-])cc3)c2c1C (stereo unspecified),51.7% (active)
9,COC(=O)c1ccccc1NS(=O)(=O)c1ccc(NC(C)=O)cc1,1.9% (inactive)
10,CC1Cc2ccccc2N1c1ncnc2c1nnn2Cc1ccccc1 (stereo unspecified),9.3% (inactive)
11,Cc1cc(C(=O)CSc2nnc3ccccn23)c(C)n1-c1ccccc1,66.8% (active)
12,COCc1cc(C)nc(Nc2ccccc2OC)c1C#N,3% (inactive)
13,Cc1ccc(NC(=O)C(C)Sc2n[nH]c(CNc3ccccc3)n2)cc1 (stereo unspecified),3.6% (inactive)
14,CCCn1c(=O)c(Cc2ccccc2)c(O)c2ccccc21,6.4% (inactive)
15,COC(=O)N/N=C/c1ccc([N+](=O)[O-])o1,-0.6% (inactive)
16,O=C(O)c1cccc(Cn2c(Cl)c(/C=N/Nc3ccccc3)sc2=O)c1,14.5% (inactive)
17,COc1ccc(N2CCN(C(=O)c3nc4nc(C)cc(C)n4n3)CC2)cc1,7.4% (inactive)
18,Cc1cc(C)c2c(N)c(C(=O)Nc3nccs3)sc2n1,-123% (inactive)
19,CCOC(=O)C1CCCN(S(=O)(=O)c2ccc(OC)c3ccccc23)C1 (stereo unspecified),8.9% (inactive)
20,O=C(O)/C=C/c1ccc(OCc2cccc(F)c2)cc1,-4.9% (inactive)
21,Nc1cc(S(=O)(=O)O)cc([N+](=O)[O-])c1O,8.2% (inactive)
22,O=c1c(Cl)c(N2CCCCC2)cnn1-c1nc2ccccc2[nH]1,-7.2% (inactive)
23,N/C(=N\OC(=O)c1cccc(Cl)c1)c1ccccn1,-99.8% (inactive)
24,C=CCN=C1NN=C(c2cc(C)n(CCOC)c2C)CS1,65.1% (active)
